ADAM17 inh: ADAM17 inhibitors, primary screen, biochemical, QFRET; recombinant ADAM17, EDANS/DABCYL FRET peptide cleavage; inhibition, % at 6.95 µM; hit rate 0.83% among 370,000; Disintegrin and metalloproteinase domain-containing protein 17 (Homo sapiens), P78536;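 active = inhibition above the mean of compounds lying between control limits plus 3 SD, set per campaign, cut at about 8.5% in these data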;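 also: 0% = DMSO-only wells as the low control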
Target sequence (P78536 215-824 limits assumed): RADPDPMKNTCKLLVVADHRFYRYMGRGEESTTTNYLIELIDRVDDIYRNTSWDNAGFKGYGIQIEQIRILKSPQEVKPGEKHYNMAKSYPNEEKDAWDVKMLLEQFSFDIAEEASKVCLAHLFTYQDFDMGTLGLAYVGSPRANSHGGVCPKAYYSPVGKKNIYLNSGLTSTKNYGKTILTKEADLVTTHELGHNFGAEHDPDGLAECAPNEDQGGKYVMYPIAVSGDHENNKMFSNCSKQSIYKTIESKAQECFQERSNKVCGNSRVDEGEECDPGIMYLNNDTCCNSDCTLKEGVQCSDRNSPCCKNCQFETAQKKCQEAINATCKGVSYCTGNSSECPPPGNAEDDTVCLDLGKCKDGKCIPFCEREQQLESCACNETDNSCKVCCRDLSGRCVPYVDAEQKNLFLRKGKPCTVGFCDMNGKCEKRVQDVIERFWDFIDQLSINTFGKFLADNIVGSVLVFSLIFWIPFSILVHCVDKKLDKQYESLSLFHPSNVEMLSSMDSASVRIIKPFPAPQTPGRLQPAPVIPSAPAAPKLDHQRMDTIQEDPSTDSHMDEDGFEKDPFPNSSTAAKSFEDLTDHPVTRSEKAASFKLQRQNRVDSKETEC
PLC-beta3 inh: human PLC-beta3 inhibitors, primary screen, biochemical, fluorescence | Purified PLC-beta3, fluorogenic substrate | hit rate 0.18% among 370,000 | 1-phosphatidylinositol 4,5-bisphosphate phosphodiesterase beta-3 (Homo sapiens), Q01970 | inhibition, % at 12.2 µM | AID 720704, 2013; in the data active = inhibition above about 11%;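 also: 0% = median of compound wells on plate and 100% = full blocker control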
PLCg1 inh: PLC-gamma1 enzyme inhibitors, primary screen, biochemical, fluorescence, purified enzyme | 1-phosphatidylinositol 4,5-bisphosphate phosphodiesterase gamma-1 (Homo sapiens), P19174 | fluorogenic substrate | inhibition, % at 12.2 µM | hit rate 0.84% among 370,000 | AID 720700, 2013; in the data active = inhibition above about 9.5%
ADAM10 inh: human ADAM10 inhibitors, primary screen, biochemical, QFRET, HTS; Disintegrin and metalloproteinase domain-containing protein 10 (Homo sapiens), O14672; recombinant ADAM10, EDANS/DABCYL FRET peptide cleavage, 3 h; inhibition, % at 7 µM; hit rate 0.62% among 370,000;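 active = inhibition above a per-campaign cutoff equal to the mean of compounds falling between control-based bounds plus 3 SD, cut at about 20% in these data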;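 also: 0% = DMSO wells while the 100% control is not disclosed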
sPLA2-III inh: human group III sPLA2 inhibitors, primary screen, biochemical, QFRET, BODIPY PC-A2 liposome substrate | Group 3 secretory phospholipase A2 (Homo sapiens), Q9NZ20 | inhibition, % at 12.2 µM | QFRET BODIPY PC-A2 liposome hydrolysis, fluorescence | hit rate 0.56% among 370,000;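 active = inhibition above mean plus 3 SD of compounds lying within the high and low control bounds, cut at about 19% in these data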;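 also: 0% = median of test compound wells and 100% = no enzyme DMSO wells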
KLK7 zymogen act: proKLK7 zymogen activators, primary screen, biochemical, fluorescence intensity | purified proKLK7, EDANS-DABCYL substrate fluorescence; 100% is mature enzyme control, 0% vehicle | activation, % at 7 µM | hit rate 0.9% among 370,000 | AID 652039, 2013;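 active = activation above the mean of all tested compounds plus 3 SD, computed per campaign excluding outliers beyond control limits, cut at about 13% in these data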
hGIII sPLA2 conf: human group III sPLA2 inhibitors, confirmation, biochemical, QFRET, triplicate. hit rate 34% among 2,000. recombinant hGIII-sPLA2, BODIPY PC-A2 QFRET fluorescence. inhibition, % at 12.2 µM. shares compounds with sPLA2-III inh;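 active = mean inhibition across triplicates above the hit cutoff set in the earlier primary screen, cut at about 19% in these data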;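 also: 0% = enzyme with DMSO and 100% = DMSO wells lacking enzyme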
535nm interf: 535nm fluorescence optical interference, confirmation, artefact control for HGIII-sPLA2 inhibitor project, biochemical, QFRET. shares compounds with sPLA2-III inh. BODIPY FL product fluorescence interference. inhibition, % at 12.2 µM. hit rate 8.5% among 2,000. AID 743282, 2014;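 active = average inhibition above the solvent-only control mean plus 3 SD, cut at about 6% in these data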;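 also: 0% = DMSO with substrate plus product and 100% = DMSO with substrate alone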
Starred values were filed as active, the others as inactive; i = inactive; · = no result shown; ! = not active in a repeat. Shown are actives, neighbours in structure and some others; about 3.4% of the full set was active somewhere.

SMILES	ADAM17 inh	PLC-beta3 inh	PLCg1 inh	ADAM10 inh	sPLA2-III inh	KLK7 zymogen act	hGIII sPLA2 conf	535nm interf
Cc1ccc(C(C)NC(=S)NC2CCCCC2)cc1C (configuration not stated)	-2	-3	5	9	20*	1	11	-4
COC(=O)c1c(C)cc(C)n2c1nc1ccccc12	-178	i	i	-451	22*	10	6	-6
O=C(Cc1ccc(Cl)c(Cl)c1)NNC(=S)NCC1CCCO1 (configuration not stated)	-4	-7	0	0	15	0	·	·
CCOC(=O)C1=CCN(S(=O)(=O)c2ccccc2F)C1c1cccc(C)c1 (configuration not stated)	-1	-6	-2	-1	-3	0	·	·
C=CC[C@@H]1NN2C(=O)[C@@H](CCCC)[C@@H]3c4ccccc4C=NN3[C@@H]2c2ccccc21	1	2	-2	-1	10	1	·	·
N=C(N)SCc1ccc(Cl)cc1Cl	3	3	4	-7	39*	-1	1	-8
COc1ccccc1OCCNc1cc(N2CCCCC2)ccc1[N+](=O)[O-]	-1	1	3	-1	0	-1	·	·
CC1CCCCC1NC(=O)CCn1c(=S)[nH]c2ccccc2c1=O (configuration not stated)	-4	-1	-1	-13	21*	0	20*	0
Cc1ccc(Cn2cc(CN3[C@@H](CC(C)C)COc4cccc(F)c4S3(=O)=O)nn2)cc1	-3	0	1	-4	-1	0	·	·
CC(=O)c1cccc(NC(=O)CCC(=O)c2ccc(F)cc2)c1	2	-7	-1	5	-6	-1	·	·
COc1cc(-c2nc3n(n2)C(c2ccc(F)cc2)C2=C(CCCC2=O)N3)cc(OC)c1OC (configuration not stated)	-6	-8	-5	-25	-11	2	·	·
Cc1cc(C)nc(SCc2cc(=O)c(OC(=O)c3ccc(S(=O)(=O)N(C)C)cc3)co2)n1	-4	1	-1	0	11	0	·	·
CN(Cc1ccccc1)C(=O)OCc1cn(Cc2cccc(F)c2F)nn1	0	1	-2	-4	-2	1	·	·
COc1ccc(Cn2ccc3ccc(-c4ccc5ccn(C(=O)c6cccc(OC)c6)c5c4)cc32)cc1	-4	-55	-34	-31	-9	-20	·	·
Cc1ccc2nc(NC(=O)c3ccc4c(c3)OCO4)sc2c1	-17	-21	-16	-45	5	-3	·	·
Cc1ccc(/C=N/n2c(C3CCCCC3)n[nH]c2=S)s1	-2	-3	0	1	22*	0	16	2
Cc1ccc(-n2c(-c3ccccc3)c[nH]c2=S)cc1	5	1	1	8	20*	0	27*	2
CCOc1ccc(N=Nc2ccc(O)c3ncccc23)cc1	0	2	1	0	-2	-1	·	·
CCCCCCCCCc1conc1C(=O)/C=C/c1ccco1	-3	-7	0	-14	24*	0	-2	-7
CN1C2=NC(c3ccc4ccccc4c3)CC(=O)N2/C(=C\c2ccccc2)C1c1ccccc1C(F)(F)F (configuration not stated)	-5	-3	-3	-13	0	·	·	·
CCOc1cccc(/C=N/NC(=S)Nc2ccccc2[N+](=O)[O-])c1O	0	-10	-7	2	24*	-1	52*	14*
CCCCCCCCN1C(=O)[C@@H](CC(=O)NCc2ccccc2)C[C@@]2(C(=O)OC)C1=C[C@H](COCc1ccccc1)O[C@@H]2C	1	-2	-1	2	-20	0	·	·
COc1ccc2nc(NNC(=O)C3COc4ccccc4O3)sc2c1 (configuration not stated)	-10	-25	-21	-15	22*	-1	18	2
O=C(COC(=O)c1cc(Cl)ccc1[N+](=O)[O-])Nc1cccc2ccccc12	4	1	-9	6	-7	0	·	·
Oc1ccccc1C=NNC(=S)Nc1ccc(F)cc1	-7	-142	-116	-44	32*	-39	33*	13*
SMILES	ADAM17 inh	PLC-beta3 inh	PLCg1 inh	ADAM10 inh	sPLA2-III inh	KLK7 zymogen act	hGIII sPLA2 conf	535nm interf
Cc1ccccc1NC(=O)OC1CCC12CCC(c1ccccc1)CC2 (configuration not stated)	0	1	4	2	-5	0	·	·
CC(=O)Nc1ccc(NC(=O)C(Cc2ccccc2)NC(=O)C2CCC(C)CC2)cc1 (configuration not stated)	-6	-3	2	-3	25*	0	10	-13
COC(=O)[C@]1(C)CN(C(=O)OC(C)(C)C)C2=C1C(=O)C[C@@](C)(C(=O)OC(C)(C)C)C2	-4	-1	0	-1	-4	0	·	·
Cc1nnsc1C(=O)N/N=C/c1ccc2ccccc2c1O	-7	-38	-22	-5	38*	-1	21*	2
Cc1ccc2c(c1)C1CS(=O)(=O)N(CCc3ccccc3)C(=O)N1C2 (configuration not stated)	-3	2	8	-2	19*	1	2	-9
Cc1cccc(NC(=S)NCc2ccc3c(c2)cc(C)n3C)c1C	5	-60	-40	8	20*	-1	5	1
COC(=O)[C@]12C[C@H](CC(=O)N3CCN(C(=O)C4CC4)CC3)C(=O)N(Cc3ccco3)C1=C[C@H](C(C)C)O[C@@H]2C1CC1	-3	-2	7	-8	20*	0	-3	-20
CCNC(=S)NNC(=O)c1c(Cl)c(C)nn1C	-5	-1	-1	-4	21*	0	9	-4
CCOC(=O)N1CCN(S(=O)(=O)c2ccc(C(=O)N(CCN(CC)CC)c3nc4c(C)cccc4s3)cc2)CC1	-2	-10	1	-10	3	0	·	·
Cc1cc(NS(=O)(=O)c2ccc(NC(=O)CSc3nnc(-c4ccccn4)n3-c3ccccc3)cc2)nc(C)n1	-1	1	-2	-3	-19	0	·	·
CC(=O)Nc1ccc(NC(=S)NC(=O)c2ccc([N+](=O)[O-])cc2)cc1	-1	0	-1	-7	24*	0	7	-5
CN(C(=O)Nc1ccc(Cl)c(Cl)c1)c1ccccc1C(=O)O	-169	-109	-78	i	21*	4	5	-4
N#CC1(Nc2cccc(Br)c2)C(=O)Nc2ccccc21 (configuration not stated)	-2	-1	5	1	22*	0	-18	-2
Cc1cc(C)[n+]2n1C(=O)C(c1ccccc1)=C2[O-]	-2	-3	0	3	21*!	0	5	0
Nc1nc(F)nc2c1ncn2[C@@H]1O[C@H](COP(=O)(O)O)[C@@H](O)[C@@H]1O	-1	0	2	-7	9	0	·	·
Cc1cccc(-c2nnn3c2nc(NCCc2ccc(S(N)(=O)=O)cc2)c2ccccc23)c1	-17	-128	-132	-38	22*	-1	-6	-2

Assay outcomes deposited in PubChem BioAssay by The Scripps Research Institute Molecular Screening Center.
